POLI inh = blocks human DNA polymerase iota activity; Q9UNA4; Pol iota fluorescent replication assay, 10 min; Potency, µM (titrated, usually from 115 µM), for inactives: at the top dose activity, negative = inhibition, most hits filed as inhibitors; hit rate 1% among 390,000
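Pol iota at 10 nM preincubated 15 min with compounds at room temperature; reaction started with fluorescent substrate, 50 nM final. Fluorescence read kinetically at 0 and 10 min; buffer-only wells as negative control.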
Pol kappa inh-1 = blocks human DNA polymerase kappa activity; purified Pol kappa, fluorescent DNA synthesis assay, 10 min; Potency, µM (series often up to 107 µM), for the others: top-dose activity, negative = inhibition, hits mostly inhibitors; hit rate 0.53% among 400,000; further: on the % scale 0 is the no-effect control and ±100 the full control effect
Target sequence (Q9UBT6 whole entry, looked up): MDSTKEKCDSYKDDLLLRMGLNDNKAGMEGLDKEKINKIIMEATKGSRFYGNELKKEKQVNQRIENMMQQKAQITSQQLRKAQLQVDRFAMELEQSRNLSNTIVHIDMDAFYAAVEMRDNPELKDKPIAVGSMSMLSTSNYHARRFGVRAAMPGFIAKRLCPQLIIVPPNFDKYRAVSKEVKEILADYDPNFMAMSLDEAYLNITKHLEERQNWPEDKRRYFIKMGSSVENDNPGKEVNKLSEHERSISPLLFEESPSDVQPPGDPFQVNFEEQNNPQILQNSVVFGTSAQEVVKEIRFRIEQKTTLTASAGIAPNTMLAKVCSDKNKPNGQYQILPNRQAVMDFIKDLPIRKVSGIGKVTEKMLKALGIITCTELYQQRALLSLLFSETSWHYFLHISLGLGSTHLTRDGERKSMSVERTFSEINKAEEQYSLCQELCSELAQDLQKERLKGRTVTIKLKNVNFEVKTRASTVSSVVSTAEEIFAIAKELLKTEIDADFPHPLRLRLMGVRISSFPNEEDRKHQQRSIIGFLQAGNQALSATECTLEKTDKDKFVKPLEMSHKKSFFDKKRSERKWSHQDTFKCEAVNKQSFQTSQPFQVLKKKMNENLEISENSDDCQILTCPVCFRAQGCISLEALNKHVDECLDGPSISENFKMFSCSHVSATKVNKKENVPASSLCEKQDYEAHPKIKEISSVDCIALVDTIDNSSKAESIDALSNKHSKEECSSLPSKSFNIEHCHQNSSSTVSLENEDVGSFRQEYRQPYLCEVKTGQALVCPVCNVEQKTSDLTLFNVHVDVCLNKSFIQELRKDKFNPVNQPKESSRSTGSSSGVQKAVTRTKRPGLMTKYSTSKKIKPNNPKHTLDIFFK
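10 nM Pol kappa preincubated 15 min at room temperature with compounds, then reaction started with substrate at 50 nM final. Fluorescence read kinetically at 0 and 10 min; buffer-only wells served as negative control.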
FEN1 inhibitor = inhibitors of human flap endonuclease 1. P39748. Recombinant FEN1 flap cleavage, fluorescence, 15 min. Potency, µM (top dose mostly 114 µM), for inactives: at the highest dose activity change, negative = inhibition, actives largely listed as inhibitors. hit rate 0.35% among 390,000. AID 588795; further: on the % scale 0 is the no-effect control and ±100 the full control effect; nearly all actives have a fitted effect of over 65% in size
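In this screen, 50 nM flap DNA substrate was added to 10 nM FEN1 pretreated with compound for 15 min at room temperature; cleavage was followed with reads at 0 and 15 min, and Hill fitting gave concentration–response parameters.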
WRN helicase inh = blocks human WRN helicase; hit rate 0.46% among 360,000; WRN helicase unwinding, fluorescent forked duplex, kinetic; Q14191; Potency, µM (top dose mostly 114 µM), for the others: at the top dose activity change, negative = inhibition, actives largely listed as inhibitors; AID 651768; further: on the % scale 0 is the no-effect control and ±100 the full control effect; nearly all actives have a fitted effect of over 55% in size
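Screening of the MLSMR collection measured strand separation of a quenched forked DNA duplex (100 nM) by 20 nM WRN with 2 mM ATP, all final. Compounds were preincubated with enzyme 15 min at room temperature.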
Pol eta inh-1 = inhibitors of human DNA polymerase eta. Q9Y253. recombinant Pol eta, fluorescent DNA replication assay. Potency, µM (highest dose often 114 µM), for the others: top-dose activity change, negative = inhibition, most hits filed as inhibitors. hit rate 1.2% among 390,000. AID 588591; further: on the % scale 0 is the no-effect control and ±100 the full control effect
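Pol eta (10 nM) was preincubated with compounds for 15 min at room temperature, after which fluorescent replication substrate (50 nM final) was added to start the reaction. Fluorescence was read kinetically at 0 and 10 min.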
POLB inh = inhibitors of human DNA polymerase beta. P06746. Pol beta primer extension/strand displacement, fluorescence kinetic. Potency, µM (top dose mostly 114 µM), inactives show top-dose activity change, negative = inhibition, hits mostly inhibitors. hit rate 1.3% among 340,000; further: on the % scale 0 is the no-effect control and ±100 the full control effect
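Human Pol beta at 10 nM; strand-displacement substrate 50 nM final. Compound exposure 15 min at room temperature before start, reaction 10 min at room temperature.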
PGK validate = validation of Trypanosoma brucei phosphoglycerate kinase inhibitors; shares compounds with Pol kappa inh-1; hit rate 79% among 500; TbPGK coupled GAPDH assay, Kinase-Glo luminescence; AID 686980; Potency, µM (series often up to 57.5 µM), for inactives: at the top dose activity change, negative = inhibition, most hits filed as inhibitors; further: on the % scale 0 is the no-effect control and ±100 the full control effect; nearly all actives have a fitted effect of over 65% in size
Pol iota confirm = Confirm cherry-picked inhibitors of human polymerase iota; Potency, µM, actives largely listed as inhibitors; hit rate 77% among 1,500; Pol iota primer extension, TAMRA/BHQ fluorescence; shares compounds with Pol kappa inh-1
Pol kappa inh-2 = Pol kappa (human) inhibition, cherry-pick confirmation | shares compounds with Pol eta inh-1 | Potency, µM, usual class: inhibitors | purified Pol-kappa, fluorescent strand-displacement substrate | hit rate 76% among 920
Pol eta inh-2 = Pol eta (human) inhibition, cherry-pick confirmation. hit rate 64% among 2,600. Potency, µM, most hits filed as inhibitors. shares compounds with Pol eta inh-1. Pol eta primer extension, TAMRA/BHQ fluorescence, 10 min
* hit, by the source's call; ? = inconclusive; . = no result shown; ! = not active in a repeat; [ ] = dose if it differs, or a comment. This is a sample that favours compounds with a hit; in the whole collection about 2.4% have one here. The call rests on the fitted dose curve; in most records, active means well fitted curve in the direction sought with a large enough effect; inconclusive means small, poorly fitted or top-dose-only effect, or another doubt; inactive means no such curve, though single readings can be large; an effect the other way counts as inactive or inconclusive. Potency means the concentration at half of the fitted maximal effect.

SMILES | POLI inh | Pol kappa inh-1 | FEN1 inhibitor | WRN helicase inh | Pol eta inh-1 | POLB inh | Pol iota confirm | Pol eta inh-2 | others
CCOc1ccc(-c2ccc(SC)nn2)cc1 | 133.2% | -6.6% | 5.8% | -17.5% | -15.8% | 12.8% | . | . | PGK validate=8.19µM*
Cc1cc(Cl)ccc1NC(=O)Cn1nc(C)c2c(C)n(-c3ccccc3)nc2c1=O | 50.1µM* | ? | -0.8% | . | . | 39.8µM* | 75.2* | ? | Pol kappa inh-2=47.4*
CN(Cc1ccccc1)c1nc2c(S(=O)(=O)c3cccc(Cl)c3)nnn2c2ccsc12 | 12.7% | 0.8% | 1.8% | . | -16.9% | 13.1% | . | .
O=C(N/N=C/c1ccc(OCC(=O)N2CCCCC2)cc1)c1ccccc1O | 11.1% | -6.2% | -2.0% | -30.3% | -3.5% | -1.2% | . | .
C[C@@H]1NC(=O)c2cc([N+](=O)[O-])cc(I)c2OCC[C@@H](C(N)=O)NC(=O)[C@H](CCCCN)NC1=O | -13.5% | -7.8% | 8.8% | 6.5% | -6.1% | -1.1% | . | .
N#Cc1c(NC(=O)/C=C/C(=O)O)sc2c1CCN(Cc1ccccc1)C2 | -27.2% | 6.8% | -29.1% | -8.3%[11.6 µM] | 28.2µM* | 31.6µM* | 47.4* | 47.8* | Pol kappa inh-2=23.8*
CC(=O)c1c(C)oc2c1cc(NS(=O)(=O)c1ccc(Br)cc1)c1ccccc12 | 48.4% | -2.5%[60.1 µM] | 15.8% | . | -20.6% | -18.5% | . | .
Cn1cccc1CC(=O)N/N=C/c1ccco1 | 22.1% | -27.3% | 1.8% | -0.7% | -8.3% | ? | . | .
COc1ccc(-c2nnc(SCC(=O)Nc3ccc(C(=O)O)cc3)n2-c2ccc(Cl)cc2)cc1 | -6.1% | 6.0% | 1.6% | 0.2% | -4.3% | ? | . | .
Cc1ccc(S(=O)(=O)N(Cc2nc(-c3cccc(C)c3)no2)C2CCCCC2)cc1 | 17.5% | 0.9% | -9.3% | . | -18.0% | 19.7% | . | .
O=C(CCN1C(=O)/C(=C/c2ccc3c(c2)OCO3)SC1=S)Nc1ccc(C(=O)O)cc1 | ? | -23.2% | ? | -12.2%[11.6 µM] | ? | ? | 75.2* | .
COC(=O)c1ccc(NC(=O)CN(c2cccc(C(F)(F)F)c2)S(C)(=O)=O)cc1 | 6.2% | -12.1% | -7.8% | . | . | ? | . | .
COc1ccc(CNC(=O)c2cc3c(=O)n(Cc4cccs4)ccc3nc2C)cc1 | -28.0% | 5.4% | 41.2% | . | -4.5% | -4.0% | . | .
COc1ccc(S(=O)(=O)N2CCN(C(=O)C3COc4ccccc4O3)CC2)cc1 (centres undefined) | 10µM* | 28.2µM* | 50.1µM* | 50.1µM* | 10µM* | . | 15* | 23.9* | Pol kappa inh-2=16.8*
COc1ccc(/C=c2\sc3nc(-c4ccccc4OC)nn3c2=O)c(OC)c1 | 7.0% | -9.0% | -6.3% | -9.2% | ? | -23.5% | . | .
CC(C)n1c2ccccc2c2cc([N+](=O)[O-])ccc21 | 19.0% | 0.8% | -2.1% | -2.9% | -20.1% | 12.2% | . | .
CCS(=O)(=O)C1=NN2C(=N)/C(=C\c3ccc(SCc4ccco4)o3)C(=O)N=C2S1 | ? | 28.2µM* | 44.7µM* | 56.2µM* | 4.47µM* | 11.2µM* | 37.7* | 16.9*
O=c1cc(-c2ccc(O)c(O)c2)oc2cc(O)c(C3OC(CO)C(O)C(O)C3O)c(O)c12 (centres undefined) | 10µM* | 20µM* | ? | ? | 3.16µM* | 4.47µM* | 42.3* | 19*
O=C(CCc1nc2sc3c(c2c(=O)[nH]1)CCCC3)NCCOc1ccccc1 | ? | -22.8% | -1.1% | -17.2% | ? | . | . | .
COc1ccc(/C=C2\C(=O)NC(=O)c3ccccc32)cc1OC | 31.6µM* | -18.1% | -8.5% | -11.8% | 20µM* | . | 84.4* | 30.1*
Cc1ccc(SC2=C(Sc3ccc(C)cc3)C(=O)c3ccccc3C2=O)cc1 | 6.31µM* | 4.6% | -23.3% | 79.4µM* | 17.8µM* | 1.2% | ? | 84.9*
CCCCC/C=C\C/C=C\C/C=C\CCCCC(=O)O | 39.8µM* | 50.1µM*! | -1.3% | ? | 20µM* | . | 67* | 30.1* | Pol kappa inh-2=21.2*
O=C(C[n+]1ccncc1)c1cccc2ccccc12 | -3.4% | -14.3% | -16.2% | . | . | . | . | .
O=C1/C(=C/c2ccc(O)c(O)c2)Oc2cc(O)ccc21 | ? | 28.2µM* | ? | ? | 20µM* | -29.7% | 23.8* | 33.8*
COC1=C(N)C(=O)c2nc(C)ccc2C1=O | 17.8µM* | ? | ? | -32.6% | 8.91µM* | . | 23.8* | 30.1* | Pol kappa inh-2=18.9*
SMILES | POLI inh | Pol kappa inh-1 | FEN1 inhibitor | WRN helicase inh | Pol eta inh-1 | POLB inh | Pol iota confirm | Pol eta inh-2 | others
Cn1c2ccccc2c2cc(/C=N/NC(=O)c3cc(O)ccc3O)ccc21 | 10µM* | 50.1µM* | 56.2µM* | 22.4µM* | 10µM* | 10µM* | ? | 53.6*
Cc1ccc(-c2cc(C(=O)NCc3ccco3)c3ccccc3n2)o1 | ? | 79.4µM* | -3.9% | 56.2µM* | 7.94µM* | 17.8µM* | ? | ?
O=C(Cn1ncc2c3ccccc3n(Cc3ccccc3)c2c1=O)N1CCCCCC1 | 27.2% | -10.5% | 4.3% | . | -20.8% | 1.6% | . | .
C#Cc1ccc2c(c1)C(=O)N(C)Cc1c(C(=O)OCCCOC(=O)c3ncn4c3CN(C)C(=O)c3cc(C#C)ccc3-4)ncn1-2 | . | -1.8%[60.1 µM] | . | . | . | . | . | .
CSc1nsc(/C=C/Nc2ccc(F)cc2)c1C#N | ? | -28.3% | -7.7% | -4.9% | -0.5% | -1.5% | . | .
Oc1ccc(NCc2ccccc2OCc2ccccc2Cl)cc1 | ? | -26.3% | ? | . | . | 24.2% | . | ?
O=C(O)c1ccc(CSc2nc3ccc(NC(=O)c4ccccc4C(=O)O)cc3s2)cc1 | ? | -12.2% | ? | ? | 25.1µM* | 1.1% | ? | ? | Pol kappa inh-2=84.4*
COc1ccc(NC(=O)c2ccco2)cc1NC(=O)COc1ccccc1Cl | ? | 2.9% | -1.1% | . | 14.2% | 10.6% | . | .
